According to PubChem BioAssay AID1159580 (chemical genetic matrix, 2015):
“And” between values parts separate entries of the source, which are not always exact repeats. Identical values can stand only once. In all, about 5,500 compounds went through this assay and about 2,000 (36%) were called active. About 18% were inconclusive and are not listed. Cut-off read from the data, not from the text of the source: active = normalized growth mostly below about 0.91 (no sharp cut-off); inconclusive = no clear call, values can overlap the other calls; inactive = mostly above about 0.92. The list shows a part of the results.

Experiment: chemical genetic growth profiling, strain panel (AID 1159580);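 note: tested at 20 µM; growth read once vehicle control cultures reached saturation at 30 °C; 1 = growth at the plate median or of vehicle wells; lower values mean less growth of the strain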
Conditions: S. cerevisiae deletion strains, growth OD

Measured: normalized growth

C=C1CCC2C(CC2(C)C)C(=O)CCC1O (stereo unspecified)
inactive: locus YAL013W, strain DEP1, hits give low values 0.984 | locus YAL021C, strain ccr4, hits give low values 0.94 | locus YAL026C, strain drs2, hits give low values 0.996 | locus YAL030W, strain snc1, hits give low values 1 | locus YBL061C, strain skt5, hits give low values 0.999 | locus YBR009C, strain hhf1, hits give low values 0.987 | locus YBR021W, strain FUR4, hits give low values 1.02 | locus YBR023C, strain chs3, hits give low values 0.986 | locus YBR171W, strain sec66, hits give low values 1 | locus YBR229C, strain ROT2, hits give low values 1.01 | locus YBR231C, strain swc5, hits give low values 1.01 | locus YBR279W, strain paf1, hits give low values 0.995 | locus YCL011C, strain gbp2, hits give low values 0.984 | locus YCL016C, strain dcc1, hits give low values 0.983 | locus YCL029C, strain bik1, hits give low values 1 | locus YCL061C, strain MRC1, hits give low values 0.993 | locus YCL069W, strain vba3, hits give low values 0.999 | locus YCR088W, strain abp1, hits give low values 0.993 | locus YDL005C, strain med2, hits give low values 0.991 | locus YDL035C, strain GPR1, hits give low values 1 | locus YDL040C, strain nat1, hits give low values 1 | locus YDL074C, strain BRE1, hits give low values 1 | locus YDL101C, strain DUN1, hits give low values 1.03 | locus YDL134C, strain PPH21, hits give low values 1.04 | locus YDL185W, strain tfp1, hits give low values 1.03 | locus YDL192W, strain arf1, hits give low values 0.992 | locus YDR001C, strain nth1, hits give low values 0.976 | locus YDR069C, strain doa4, hits give low values 0.981 | locus YDR101C, strain arx1, hits give low values 0.995 | locus YDR137W, strain rgp1, hits give low values 0.985 | locus YDR159W, strain sac3, hits give low values 1.06 | locus YDR162C, strain NBP2, hits give low values 1.01 | locus YDR195W, strain ref2 0.968 | locus YDR297W, strain sur2, hits give low values 1.01 | locus YDR318W, strain mcm21, hits give low values 1 | locus YDR334W, strain swr1, hits give low values 0.988 | locus YDR335W, strain msn5, hits give low values 0.985 | locus YDR388W, hits give low values 1.02 | locus YDR392W, strain spt3, hits give low values 0.911 | locus YDR502C, strain sam2, hits give low values 1.04 | locus YEL003W, strain gim4, hits give low values 1 | locus YEL037C, strain rad23, hits give low values 0.993 | locus YEL061C, strain CIN8 (second series), hits give low values 0.993 | locus YEL061C, strain CIN8, hits give low values 1.02 | locus YER015W, strain faa2, hits give low values 0.981 | locus YER016W, strain bim1, hits give low values 1 | locus YER110C, hits give low values 1.02 | locus YER111C, strain swi4, hits give low values 0.997 | locus YER155C, strain BEM2 (second series), hits give low values 1.03 | locus YER155C, strain BEM2, hits give low values 1 | locus YER167W, strain BCK2, hits give low values 1 | locus YFR010W, strain ubp6, hits give low values 0.996 | locus YGL078C, strain dbp3, hits give low values 1.04 | locus YGL086W, strain mad1, hits give low values 1.02 | locus YGL167C, strain pmr1, hits give low values 0.975 | locus YGL173C, strain kem1, hits give low values 1 | locus YGL227W, strain vid30, hits give low values 0.985 | locus YGL240W, strain doc1, hits give low values 1 | locus YGL248W, strain PDE1, hits give low values 1.05 | locus YGL253W, strain hxk2, hits give low values 1.02 | locus YGR078C, strain PAC10, hits give low values 1.02 | locus YGR135W, strain pre9, hits give low values 1.08 | locus YGR229C, strain SMI1, hits give low values 0.945 | locus YGR252W, strain gcn5, hits give low values 1.08 | locus YHR013C, strain ard1, hits give low values 0.978 | locus YHR027C, strain rpn1, hits give low values 1 | locus YHR030C, strain SLT2, hits give low values 1.02 | locus YHR079C, strain IRE1 (second series), hits give low values 1.01 | locus YHR079C, strain IRE1, hits give low values 1.03 | locus YHR094C, strain hxt1, hits give low values 1.01 | locus YHR129C, strain ARP1, hits give low values 1.01 | locus YHR142W, strain chs7, hits give low values 0.979 | locus YHR200W, strain rpn10, hits give low values 1.03 | locus YIL066C, strain RNR3, hits give low values 1.02 | locus YIL073C, strain SPO22, hits give low values 1.09 | locus YIL125W, strain kgd1, hits give low values 1.01 | locus YIR030C, strain dcg1, hits give low values 1.01 | locus YJL092W, strain hpr5, hits give low values 0.988 | locus YJL095W, strain BCK1 (second series), hits give low values 0.987 | locus YJL095W, strain BCK1, hits give low values 1.08 and 1.04 | locus YJL115W, strain asf1, hits give low values 0.961 | locus YJL129C, strain trk1, hits give low values 0.984 | locus YJL134W, strain LCB3, hits give low values 1.01 | locus YJL154C, strain vps35, hits give low values 0.99 | locus YJL164C, strain tpk1, hits give low values 0.963 | locus YJL166W, strain qcr8, hits give low values 0.993
